Among all 5,500 compounds or so, about 2,000 (36%) were called active. About 18% were inconclusive and are not listed. Cut-off read from the data, not from the text of the source: active = normalized growth mostly below about 0.91 (no sharp cut-off); inconclusive = no clear call, values can overlap the other calls; inactive = mostly above about 0.92. The list shows a part of the results.
Assay: chemical genetic growth profiling, strain panel (AID 1159580);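 note: tested at 20 µM; growth read once vehicle control cultures reached saturation at 30 °C; 1 = growth at the plate median or of vehicle wells; lower values mean less growth of the strain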
Conditions: growth OD

Measured: normalized growth

CC(=O)NC(C(=O)O)C(C)(C)SN=O (centres undefined)
inactive: S. cerevisiae deletion strains, locus YJR043C, strain POL32, stronger effect = lower value 0.995 | S. cerevisiae deletion strains, locus YJR075W, strain HOC1, stronger effect = lower value 1.03 | S. cerevisiae deletion strains, locus YKL009W, strain mrt4, stronger effect = lower value 0.957 | S. cerevisiae deletion strains, locus YKL068W, stronger effect = lower value 0.99 | S. cerevisiae deletion strains, locus YKL085W, strain MDH1 (second series), stronger effect = lower value 0.987 | S. cerevisiae deletion strains, locus YKL085W, strain MDH1, stronger effect = lower value 0.987 | S. cerevisiae deletion strains, locus YKL160W, strain elf1, stronger effect = lower value 0.996 | S. cerevisiae deletion strains, locus YKL190W, strain CNB1, stronger effect = lower value 1.01 | S. cerevisiae deletion strains, locus YKR001C, strain vps1, stronger effect = lower value 1 | S. cerevisiae deletion strains, locus YKR026C, strain gcn3, stronger effect = lower value 0.989 | S. cerevisiae deletion strains, locus YKR091W, strain srl3, stronger effect = lower value 0.986 | S. cerevisiae deletion strains, locus YLL001W, strain dnm1, stronger effect = lower value 1 | S. cerevisiae deletion strains, locus YLL026W, stronger effect = lower value 1 | S. cerevisiae deletion strains, locus YLL041C, strain sdh2, stronger effect = lower value 0.99 | S. cerevisiae deletion strains, locus YLR027C, strain aat2, stronger effect = lower value 1 | S. cerevisiae deletion strains, locus YLR039C, strain RIC1, stronger effect = lower value 1 | S. cerevisiae deletion strains, locus YLR058C, strain SHM2, stronger effect = lower value 1.01 | S. cerevisiae deletion strains, locus YLR102C, strain apc9, stronger effect = lower value 0.993 | S. cerevisiae deletion strains, locus YLR221C, strain rsa3, stronger effect = lower value 1 | S. cerevisiae deletion strains, locus YLR258W, strain gsy2, stronger effect = lower value 0.994 | S. cerevisiae deletion strains, locus YLR262C, strain YPT6 (second series), stronger effect = lower value 1.02 | S. cerevisiae deletion strains, locus YLR262C, strain YPT6, stronger effect = lower value 1.01 | S. cerevisiae deletion strains, locus YLR268W, strain sec22, stronger effect = lower value 1 | S. cerevisiae deletion strains, locus YLR320W, strain mms22, stronger effect = lower value 0.972 | S. cerevisiae deletion strains, locus YLR330W, strain CHS5, stronger effect = lower value 0.994 | S. cerevisiae deletion strains, locus YLR342W, strain FKS1 (second series), stronger effect = lower value 1.01 | S. cerevisiae deletion strains, locus YLR342W, strain FKS1, stronger effect = lower value 1.01 | S. cerevisiae deletion strains, locus YLR357W, strain rsc2, stronger effect = lower value 0.989 | S. cerevisiae deletion strains, locus YLR370C, strain arc18, stronger effect = lower value 0.991 | S. cerevisiae deletion strains, locus YLR371W, strain rom2, stronger effect = lower value 0.984 | S. cerevisiae deletion strains, locus YLR384C, strain iki3, stronger effect = lower value 0.974 | S. cerevisiae deletion strains, locus YLR418C, strain cdc73, stronger effect = lower value 1.06 | S. cerevisiae deletion strains, locus YML016C, strain PPZ1, stronger effect = lower value 1.01 | S. cerevisiae deletion strains, locus YML032C, strain rad52, stronger effect = lower value 0.979 | S. cerevisiae deletion strains, locus YML120C, strain ndi1, stronger effect = lower value 1 | S. cerevisiae deletion strains, locus YML124C, strain tub3, stronger effect = lower value 0.993 | S. cerevisiae deletion strains, locus YMR058W, strain fet3, stronger effect = lower value 0.993 | S. cerevisiae deletion strains, locus YMR078C, strain ctf18, stronger effect = lower value 0.982 | S. cerevisiae deletion strains, locus YMR125W, strain sto1, stronger effect = lower value 0.98 | S. cerevisiae deletion strains, locus YMR129W, stronger effect = lower value 0.993 | S. cerevisiae deletion strains, locus YMR205C, strain PFK2, stronger effect = lower value 1.01 | S. cerevisiae deletion strains, locus YMR223W, strain ubp8, stronger effect = lower value 0.995 | S. cerevisiae deletion strains, locus YMR231W, strain pep5, stronger effect = lower value 0.979 | S. cerevisiae deletion strains, locus YMR263W, strain SAP30, stronger effect = lower value 1.03 | S. cerevisiae deletion strains, locus YMR307W, strain GAS1, stronger effect = lower value 0.995 | S. cerevisiae deletion strains, locus YNL067W, strain RPL9B, stronger effect = lower value 1.02 | S. cerevisiae deletion strains, locus YNL071W, strain lat1, stronger effect = lower value 0.989 | S. cerevisiae deletion strains, locus YNL128W, strain TEP1, stronger effect = lower value 1.03 | S. cerevisiae deletion strains, locus YNL153C, strain GIM3, stronger effect = lower value 1.01 | S. cerevisiae deletion strains, locus YNL209W, strain ssb2, stronger effect = lower value 0.993 | S. cerevisiae deletion strains, locus YNL233W, strain BNI4, stronger effect = lower value 1.01 | S. cerevisiae deletion strains, locus YNL248C, strain rpa49, stronger effect = lower value 0.994 | S. cerevisiae deletion strains, locus YNL250W, strain rad50, stronger effect = lower value 0.989 | S. cerevisiae deletion strains, locus YNL271C, strain bni1, stronger effect = lower value 1 | S. cerevisiae deletion strains, locus YNL298W, strain CLA4, stronger effect = lower value 0.983 | S. cerevisiae deletion strains, locus YNL307C, strain MCK1, stronger effect = lower value 1.01 | S. cerevisiae deletion strains, locus YNL322C, strain KRE1 (second series), stronger effect = lower value 0.997 | S. cerevisiae deletion strains, locus YNL322C, strain KRE1, stronger effect = lower value 1.01 | S. cerevisiae deletion strains, locus YNR049C, strain mso1, stronger effect = lower value 0.981 | S. cerevisiae deletion strains, locus YNR052C, strain pop2, stronger effect = lower value 0.991 | S. cerevisiae deletion strains, locus YOL006C, strain TOP1, stronger effect = lower value 1.09 | S. cerevisiae deletion strains, locus YOL012C, strain htz1 0.758 | S. cerevisiae deletion strains, locus YOL147C, strain pex11, stronger effect = lower value 0.995 | S. cerevisiae deletion strains, locus YOR001W, strain rrp6, stronger effect = lower value 0.971 | S. cerevisiae deletion strains, locus YOR061W, strain CKA2, stronger effect = lower value 1.01 | S. cerevisiae deletion strains, locus YOR069W, strain VPS5, stronger effect = lower value 1 | S. cerevisiae deletion strains, locus YOR070C, strain gyp1, stronger effect = lower value 0.979 | S. cerevisiae deletion strains, locus YOR080W, strain dia2, stronger effect = lower value 0.994 | S. cerevisiae deletion strains, locus YOR083W, strain WHI5, stronger effect = lower value 1 | S. cerevisiae deletion strains, locus YOR106W, strain vam3, stronger effect = lower value 0.999 | S. cerevisiae deletion strains, locus YOR136W, strain idh2, stronger effect = lower value 0.984 | S. cerevisiae deletion strains, locus YOR144C, strain elg1, stronger effect = lower value 0.989 | S. cerevisiae deletion strains, locus YOR184W, strain ser1, stronger effect = lower value 0.978 | S. cerevisiae deletion strains, locus YOR265W, strain rbl2, stronger effect = lower value 0.991 | S. cerevisiae deletion strains, locus YOR270C, strain vph1, stronger effect = lower value 0.982 | S. cerevisiae deletion strains, locus YOR290C, strain snf2, stronger effect = lower value 0.981 | S. cerevisiae deletion strains, locus YOR316C, strain cot1, stronger effect = lower value 0.989 | S. cerevisiae deletion strains, locus YPL051W, strain arl3, stronger effect = lower value 0.987 | S. cerevisiae deletion strains, locus YPL055C, strain LGE1, stronger effect = lower value 1.04 | S. cerevisiae deletion strains, locus YPL078C, strain atp4, stronger effect = lower value 0.988 | S. cerevisiae deletion strains, locus YPL106C, strain sse1, stronger effect = lower value 0.97 | S. cerevisiae deletion strains, locus YPL240C, strain hsp82, stronger effect = lower value 0.999 | S. cerevisiae deletion strains, locus YPL241C, strain CIN2, stronger effect = lower value 1.01 | S. cerevisiae deletion strains, locus YPR119W, strain clb2, stronger effect = lower value 0.998 | S. cerevisiae deletion strains, locus YPR141C, strain kar3, stronger effect = lower value 0.995 | S. cerevisiae deletion strains, locus YPR163C, strain tif3, stronger effect = lower value 0.986 | S. cerevisiae deletion strains, locus YPR167C, strain met16, stronger effect = lower value 1 | S. cerevisiae deletion strains, strain wtn01, stronger effect = lower value 1.01 | S. cerevisiae strains, strain wild type, stronger effect = lower value 0.999

Reference: PubChem BioAssay AID1159580 (chemical genetic matrix, 2015)
